High-throughput results from PubChem BioAssay.
Rows were chosen to be rich in hits. Some 2.9% of all compounds tested hit in one or more screens of this group.
TAG inh: reduces triacylglycerol accumulation in H9c2 cells | inhibition, % at 12.5 µM | Nile Red lipid (TAG) fluorescence; cells loaded with 200 µM oleic acid | 230,000 compounds, 0.66% hits | AID 651582;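 active means pattern-corrected inhibition of lipid staining of at least 50% with the nuclear-stain viability signal not falling by more than 50%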;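 further: 0% = DMSO wells and 100% = triacsin C control wells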
APOBEC3A inh: human APOBEC3A DNA deaminase inhibition; P31941; recombinant A3A, FAM/TAMRA ssDNA deamination fluorescence; inhibition, % at 20 µM; 330,000 compounds, 0.41% hits;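 active means at least 40% inhibition at 20 µM here, with at most 30% in a related deaminase screen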;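 further: plate controls were A3A with DMSO for no effect and wells lacking A3A enzyme for full effect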
Target sequence (P31941 whole entry, looked up): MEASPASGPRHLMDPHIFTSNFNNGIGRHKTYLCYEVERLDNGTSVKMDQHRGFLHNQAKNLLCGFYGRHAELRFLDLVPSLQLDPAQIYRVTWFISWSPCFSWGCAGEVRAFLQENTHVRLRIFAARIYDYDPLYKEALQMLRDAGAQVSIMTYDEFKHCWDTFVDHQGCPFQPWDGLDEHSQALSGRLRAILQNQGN
Cardio protect: modulators protecting cardiomyocytes from myocardial damage; H9c2 cardiomyocytes, H2O2 injury protection, ATPLite, 2 h; protection from H2O2 cell death, % at 20 µM; 360,000 compounds, 0.63% hits; AID 588492;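 active means compounds giving at least 50% protection of heart cells from peroxide-induced death in the single-dose screen, raw or plate-pattern-corrected value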;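 further: 0% = DMSO wells with peroxide and 100% = DMSO wells without peroxide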
PfG6PD inh: PfG6PD (Plasmodium falciparum) enzyme inhibition; PfGluPho enzyme, NADPH resazurin-diaphorase fluorescence; inhibition, % at 20 µM; 350,000 compounds, 0.78% hits; AID 504690;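 active means inhibition reaching at least a set limit at 20 µM in the primary screen, cut at about 59% in these data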;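 further: 0% = DMSO wells with substrate and 100% = DMSO wells lacking glucose-6-phosphate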
NadD inh: NadD (S. aureus) enzyme inhibition; purified NadD enzyme, colorimetric absorbance read-out; inhibition, % at 20 µM; 360,000 compounds, 0.78% hits; AID 602399; in the data active means inhibition above about 26%
A3G deaminase: APOBEC3G (human) deaminase inhibition. Q9HC16. recombinant A3G, ssDNA deamination FAM/TAMRA fluorescence. inhibition, % at 20 µM. 330,000 compounds, 0.28% hits. AID 493012;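 active means inhibition of at least 40% at 20 µM, with no more than 30% in the related APOBEC3A deaminase screen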;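 further: plate controls were DMSO wells with A3G for no effect and wells lacking A3G enzyme for full effect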
Target sequence (Q9HC16 whole entry, looked up): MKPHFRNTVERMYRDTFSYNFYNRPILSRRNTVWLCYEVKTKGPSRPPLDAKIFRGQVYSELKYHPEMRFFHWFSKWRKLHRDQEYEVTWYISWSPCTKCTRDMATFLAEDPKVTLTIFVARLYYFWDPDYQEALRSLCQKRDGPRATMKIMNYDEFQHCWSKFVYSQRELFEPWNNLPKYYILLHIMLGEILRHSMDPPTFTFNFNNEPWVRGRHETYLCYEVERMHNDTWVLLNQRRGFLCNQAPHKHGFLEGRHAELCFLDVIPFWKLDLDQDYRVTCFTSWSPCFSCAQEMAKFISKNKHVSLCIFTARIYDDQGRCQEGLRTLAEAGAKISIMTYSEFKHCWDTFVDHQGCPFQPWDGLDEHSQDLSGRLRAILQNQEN
PfG6PD confirm: PfG6PD inhibition, single-dose confirmed. shares compounds with PfG6PD inh. inhibition, % at 20 µM. 2,400 compounds, 34% hits. recombinant PfGluPho, NADPH-diaphorase-resazurin fluorescence;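 active means inhibition of at least 50% at 20 µM in any single replicate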;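 further: 0% = DMSO with substrate and 100% = DMSO lacking glucose-6-phosphate substrate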
Diaphorase 10uM: inhibits diaphorase or oxidizes, flagging false PfG6PD hits. shares compounds with PfG6PD inh. diaphorase-coupled resazurin reduction, fluorescence, NADPH 10 uM. inhibition, % at 20 µM. 820 compounds, 39% hits;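 active means average inhibition reaching 50% or more with the compound at 20 µM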;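 further: resorufin red fluorescence formed as diaphorase reduces resazurin using NADPH; 0% = DMSO with enzyme and 100% = DMSO without enzyme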
Diaph ctr 30uM: inhibits diaphorase or oxidizes, flagging false PfG6PD hits; shares compounds with PfG6PD inh; Diaphorase/resazurin coupled assay, resorufin fluorescence, 30 uM NADPH; inhibition, % at 20 µM; 820 compounds, 29% hits;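 active means inhibition averaging 50% or more, tested at 20 µM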;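 further: 0% = DMSO with enzyme and 100% = DMSO wells lacking diaphorase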
* = called active by the depositor; nt = no result shown.

SMILES	TAG inh	APOBEC3A inh	Cardio protect	PfG6PD inh	NadD inh	A3G deaminase	PfG6PD confirm	others
C/C(=N\Nc1nc(C)cc(C)n1)c1ccc(C)o1	-2	-5	2	-11	0	-5	nt
Cc1ccc(/C=C2\SC(=S)N(C3CCS(=O)(=O)C3)C2=O)o1 (stereo unspecified)	nt	21	-12	20	10	11	nt
CC1(C)CC[C@]2(C(=O)O)CC[C@]3(C)C(=CCC4[C@@]5(C)CC[C@H](O)C(C)(C)C5CC[C@]43C)C2C1 (stereo partly specified)	22	nt	-4	-19	27	nt	nt
CCn1c(SCC(=O)Nc2ccc(C)cc2)nnc1-c1cnccn1	nt	0	-1	68*	-2	0	16
COC(=O)c1sc2ccccc2c1NC(=O)c1ccc(S(=O)(=O)N2CC(C)CC(C)C2)cc1 (stereo unspecified)	nt	-3	-9	-11	11	-5	nt
COc1ccccc1/C=N/NC(=O)CSc1cc(C)nc2ccccc12	-9	-3	-10	83*	8	8	68*	Diaphorase 10uM=69*;Diaph ctr 30uM=53*
CC1(C)CC2CC(C)(CN2C(=S)Nc2ccccc2F)C1 (stereo unspecified)	2	0	-12	-13	7	-4	nt
CCOc1ccccc1N(CC(=O)N/N=C/c1cc(Br)ccc1OC)S(C)(=O)=O	nt	4	8	118*	2	-4	72*	Diaphorase 10uM=70*;Diaph ctr 30uM=56*
O=C1C=CC(=O)N1c1ccc(-c2nc3ccccc3o2)cc1	8	nt	-11	108*	11	nt	77*	Diaphorase 10uM=-25;Diaph ctr 30uM=-3
O=C(Nc1c(-c2ccc3c(c2)OCO3)[nH][nH]c1=O)c1ccc2c(c1)OCO2	nt	nt	-3	nt	1	nt	nt
CCc1ccccc1N1CSC2=C(C#N)C(c3cc(OC)c(OC)cc3OC)CC(=O)N2C1 (stereo unspecified)	-10	-3	8	67*	22	46*	26
C=CC[C@@H](CC(=O)N(CCO)Cc1ccccc1)C(=O)NC[C@H](OC(=O)[C@@H](CC=C)Cc1ccc(F)cc1)c1ccccc1	28	1	1	14	-9	-5	nt
CC(C)(C)c1ccc(O)c(O)c1	nt	2	36	81*	28	36	72*	Diaphorase 10uM=8;Diaph ctr 30uM=2
CC(C)OCCCNC(=S)Nc1ccc(S(N)(=O)=O)cc1	nt	0	4	61*	-2	29	44
N#Cc1c(F)cccc1NCCCn1ccnc1	2	-4	4	11	-5	-4	nt
O=C(Nc1nc2c(F)cc(F)cc2s1)c1ccc([N+](=O)[O-])o1	15	-4	-18	8	-4	-9	nt
Nc1c(N(CCC2=CCCCC2)C(=O)c2ccccc2F)c(=O)[nH]c(=O)n1Cc1ccccc1	-19	-3	3	-1	4	-8	nt
Fc1ccc(-c2nc3ccc(Cl)cn3c2Cc2ccccc2)cc1	5	nt	-10	81*	1	nt	-5
O=c1cc(CSc2nc3cc(Cl)ccc3o2)nc2sccn12	-13	-2	25	80*	-6	-6	38
COCCN(C(=O)CSc1nnc(-c2ccc(C)cc2)n1N)c1c(N)n(Cc2ccccc2)c(=O)[nH]c1=O	nt	32	10	-12	3	3	nt
CN1C(=O)CSc2ccc(NC(=O)N3CCc4ccccc43)cc21	nt	-8	26	87*	1	-2	60*	Diaphorase 10uM=45;Diaph ctr 30uM=35
O=S(=O)(Nc1ccc(Cl)cc1)c1ccc(N2CCOCC2)c(NC(=S)NCCN2CCOCC2)c1	-5	1	-9	69*	0	35	63*	Diaphorase 10uM=-11;Diaph ctr 30uM=-2
Nc1ccccc1SCC(=O)Nc1cccc2ccccc12	-11	2	-5	67*	-1	-3	10
CC(C)C(=O)NNc1ccccc1	nt	-3	8	-22	-3	-6	nt
CC1(C)Cc2ccccc2C2=NNC(=O)C2=N1	40	-1	-29	108*	5	-8	94*	Diaphorase 10uM=93*;Diaph ctr 30uM=93*
SMILES	TAG inh	APOBEC3A inh	Cardio protect	PfG6PD inh	NadD inh	A3G deaminase	PfG6PD confirm	others
CSc1nc(=S)cc(C)[nH]1	12	1	4	70*	-10	21	18
O=C(c1ccco1)N1CCN(C(=O)c2ccc(-c3ccc([N+](=O)[O-])cc3)o2)CC1	1	5	10	64*	23	23	-6
O=C(CCCOc1ccc(Cl)cc1Cl)N/N=C/c1ccccc1	nt	2	-12	119*	-20	-8	86*	Diaphorase 10uM=88*;Diaph ctr 30uM=71*
O=C(Nc1nccc(-c2cccs2)n1)c1ccccc1Cl	nt	0	7	142*	2	-4	110*	Diaphorase 10uM=102*;Diaph ctr 30uM=81*
O=C(COC(=O)c1cc2c(s1)CCCC2)Nc1ccc(Cl)cn1	nt	-1	1	2	3	-1	nt
CCn1cc(/C=C/c2cc[n+](C)cc2)c2ccccc21	nt	nt	-14	-5	12	nt	nt
Cc1ccn2c(Cc3ccccc3)c(-c3ccc(F)cc3)nc2c1	-16	nt	-18	77*	0	nt	10
CCc1cc2cc(C)cc(C)c2nc1SCC(=O)N1CCN(C(=O)c2ccco2)CC1	6	4	10	-1	14	4	nt
CCc1sc(C(=O)Nc2nc(C)cs2)cc1C	nt	-2	-13	61*	-2	-8	11
COc1ccccc1CNC(=S)NCc1ccc(F)cc1	-2	-7	-2	8	1	-5	nt
O=C(O)c1ccc(NS(=O)(=O)c2ccc3c(c2)C(=O)c2ccccc2C3=O)cc1	nt	3	-11	-39	-1	2	nt
COc1ccccc1NC(=O)CCN1C(=O)C2CC=CCC2C1=O (stereo unspecified)	-1	-3	0	-6	-2	1	nt
CCOC(=O)c1cnc2ccc(OCC)cc2c1NCc1ccccc1	nt	0	-21	66*	0	0	-7
O=[N+]([O-])c1cc(Cl)ccc1Sc1cccc2cccnc12	nt	4	-4	129*	-1	-7	90*	Diaphorase 10uM=88*;Diaph ctr 30uM=82*
COCCC(=O)N1CCC(Oc2ccc(C(=O)N(C)CCCC3CCCC3)cc2)CC1	nt	-1	-1	-9	7	-2	nt
COc1ccc(C2CC(c3ccccc3)=NN2C(=O)c2ccc(F)cc2)cc1 (stereo unspecified)	nt	-5	-5	7	-8	-8	nt
